The record followed here is PubChem BioAssay (Tox21).

Inconclusive results are not listed. Activity calls are given as the source filed them. Unless noted, the call rests on the fitted dose curve; in most records, active means well fitted curve in the direction sought with a large enough effect in the repeat runs; inconclusive means weak or mixed curves; inactive means no such curve, though single readings can be large; an effect the other way counts as inactive or inconclusive.

Assay [1] can be described thus: qHTS assay for small molecule agonists of the p53 signaling pathway (AID 651631; calls by dose curve; further: nearly all actives have a fitted effect of over 15% in size; further: potency means the concentration at half of the fitted maximal effect). An outline of the steps: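 p53RE-bla HCT-116 cells; compounds 16 h, 37 °C; LiveBLAzer B/G FRET substrate 2 h RT; fluorescence intensity read-out, qHTS format.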
In general terms: qHTS replaces the single test concentration by a dilution series.

Assay [2] in a line: qHTS assay for small molecules that induce genotoxicity in human embryonic kidney cells expressing luciferase-tagged ATAD5 (AID 651632). Further: nearly all actives have a fitted effect of over 15% in size. A digest of the protocol: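 DMSO vehicle served as the control. HEK293T reporter cells, 16 hr at 37C, then 30 min Amplite at room temperature; ATAD5 induction is measured as luciferase activity.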
Assay [3] can be described thus: qHTS assay for small molecule agonists of the p53 signaling pathway - cell viability (AID 651633; calls by dose curve; further: nearly all actives have a fitted effect of over 30% in size; further: potency means the concentration at half of the fitted maximal effect). An outline of the steps:
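p53RE-bla cells were treated with compound for 16 hours at 37 C. Cytotoxicity was then measured as CellTiter-Glo luminescence after 30 min at room temperature.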

A short description of assay [4]: qHTS assay for small molecules that induce genotoxicity in human embryonic kidney cells expressing luciferase-tagged ATAD5 - cell viability (AID 651634; calls by dose curve; further: nearly all actives have a fitted effect of over 25% in size). An outline of the steps: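 Here HEK293T cells with the ATAD5 luciferase reporter are incubated with test compounds for 15.5 hr, and cytotoxicity is then gauged by measuring protease activity in live cells using fluorescence.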

Assay [5] is described as follows: qHTS assay to test for compound auto fluorescence at 590 nm (red) in HepG2 cells (AID 720674). An outline of the steps: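 HepG2 cells, 2,000 per well in MEM with 10% FBS, attached overnight at 37 C, then got 23 nL compound or DMSO. After 1 hr at 37 C, 5% CO2, red fluorescence was read at 540/590 nm against Rose Bengal sodium as reference.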
Assay [6] in a line: qHTS assay to test for compound auto fluorescence at 535 nm (green) in HepG2 cells (AID 720675).
Assay [7] is described as follows: qHTS assay to test for compound auto fluorescence at 460 nm (blue) in HEK293 cells (AID 720678). A digest of the protocol:
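HEK293, 2,000 cells/well, 10% dialyzed FBS; attach 4-5 hr 37C; pin compound or DMSO; o/n 37C/5% CO2; fluorescence 405/460 nm; triamterene-equivalent units.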

Assay [8] is described as follows: qHTS assay to test for compound auto fluorescence at 590 nm (red) in HEK293 cells (AID 720679). A digest of the protocol:
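Intensity at 540nm excitation and 590nm emission is reported as Rose Bengal sodium-equivalent autofluorescence. Measurements followed overnight exposure (37C, 5% CO2) of HEK293 cells, 2,000 per well, to 23 nL compound.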

Assay [9] in a line: qHTS assay for small molecule disruptors of the mitochondrial membrane potential - cell viability (AID 720634; calls by dose curve;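 further: human HepG2 liver cancer cells; series mostly up to about 83 µM; nearly all actives have a fitted effect of over 20% in size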). An outline of the steps:
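Viability of HepG2 cells is scored from ATP content by luminescence; cells are exposed to compound for 1 hr at 37 C and 5% CO2, then dosed with m-MPI dye before the CellTiter-Glo reagent.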

A short description of assay [10]: qHTS assay for small molecule disruptors of the mitochondrial membrane potential (AID 720635). Further: potency means the concentration at half of the fitted maximal effect. A digest of the protocol: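 HepG2 cells exposed to compound 1 hr at 37C, then Mito-MPS dye 30 min. Ratio read of aggregate (540/590 nm) versus monomer (490/535 nm) fluorescence.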

`C=C1c2c(Cl)ccc(O)c2C(O)=C2C(=O)[C@]3(O)C(O)=C(C(N)=O)C(=O)[C@@H](N(C)C)[C@@H]3[C@@H](O)[C@H]12`: the Potency entry in assay [1], in [2], in assay [3], in [4], in assay [5] and in [6] was “inactive” throughout. For the same compound, the Potency result in assay [7] and in assay [8] was “inactive” each time.

In the case of `O=C(Cc1cccs1)N[C@@H]1C(=O)N2C(C(=O)[O-])=C(C[n+]3ccccc3)CS[C@H]12`, the Potency result in [1], in assay [2], in assay [3], in assay [4], in assay [5] and in [6] was “inactive” in each case. In addition, the Potency result in assay [7] and in [8] was “inactive” in each case.

On to `CC(=O)O[C@H]1C[C@@]2(C)[C@@H](C[C@@H](O)[C@H]3[C@@]4(C)CC[C@@H](O)[C@@H](C)[C@@H]4CC[C@@]32C)/C1=C(\CCC=C(C)C)C(=O)O`, for which the Potency result in [1], in assay [2], in assay [3], in assay [4], in assay [9] and in [5] was “inactive” each time. In addition, the Potency result in assay [6], in assay [7] and in [8] was “inactive” throughout.

For `CCOC(=O)[C@H](CCc1ccccc1)N[C@@H](C)C(=O)N1CC2(C[C@H]1C(=O)O)SCCS2`, the Potency result in assay [1], in assay [2], in assay [3], in assay [4], in assay [10] and in assay [5] was “inactive” throughout. The Potency result in [6], in assay [7] and in assay [8] was “inactive” throughout.

Turning to `COc1cc2c(cc1OC)[C@@H](c1ccccc1)CN(C)CC2`, the Potency entry in assay [1], in assay [2], in assay [3], in assay [4], in [5] and in [6] was “inactive” in each case. Moreover, the Potency result in assay [7] and in assay [8] was “inactive” throughout.

As for `C[C@@](Cc1ccc(O)c(O)c1)(NN)C(=O)O`, the Potency entry in assay [1], in assay [2], in assay [3], in [4], in [9] and in [5] was “inactive” in each case. Besides, the Potency result in assay [6], in assay [7] and in [8] was “inactive” in each case.

In the case of `Cc1ncc(COP(=O)(O)O)c(CN)c1O`, the Potency entry in assay [1], in assay [2], in assay [3], in assay [4], in assay [5] and in assay [6] was “inactive” each time. For the same compound, the Potency result in assay [7] and in [8] was “inactive” each time.

`C[C@]12CC[C@@H]3c4ccc(OS(=O)(=O)O)cc4CC[C@H]3[C@@H]1CCC2=O`: the Potency result in [1], in assay [2], in assay [3], in [4], in [5] and in [6] was “inactive” in each case. Also, the Potency result in assay [7] and in assay [8] was “inactive” throughout.

On to `CN1CC(O)c2cc(N=NC(N)=O)c(O)cc21` (centres undefined), for which the Potency result in assay [1], in [2], in assay [3], in assay [4], in assay [9] and in assay [5] was “inactive” each time. Besides, the Potency entry in assay [6], in [7] and in assay [8] was “inactive” throughout.

Turning to `CC(C)Cc1ccc([C@@H](C)C(=O)NS(C)(=O)=O)cc1`, the Potency result in assay [1], in assay [2], in assay [3], in [4], in [5] and in [6] was “inactive” throughout. Further, the Potency entry in assay [7] and in [8] was “inactive” in each case.

Consider `CCC(c1ccccc1)c1noc(CCN(CC)CC)n1` (centres undefined), for which the Potency result in assay [1], in assay [2], in [3], in [9], in [10] and in [5] was “inactive” throughout. Moreover, the Potency entry in assay [6], in assay [7] and in assay [8] was “inactive” throughout.

On to `CC(O)CN(C)C` (centres undefined), for which the Potency result in [1], in assay [2], in [3], in assay [4], in assay [5] and in [6] was “inactive” in each case. The Potency entry in [7] and in assay [8] was “inactive” in each case.

For `CC(C)CN(C[C@@H](O)[C@H](Cc1ccccc1)NC(=O)O[C@H]1CO[C@H]2OCC[C@H]21)S(=O)(=O)c1ccc(N)cc1`, the Potency result in [1], in assay [2], in [3], in assay [4], in [10] and in assay [5] was “inactive” each time. Also, the Potency entry in [6], in [7] and in assay [8] was “inactive” each time.

For `CN[C@@H]1CCc2[nH]c3ccc(C(N)=O)cc3c2C1`, the Potency result in [1], in assay [2], in assay [3], in assay [4], in assay [9] and in assay [5] was “inactive” in each case. Also, the Potency result in [6], in assay [7] and in assay [8] was “inactive” each time.

Consider `COc1cc(S(C)=O)ccc1-c1nc2ncccc2[nH]1` (centres undefined), for which the Potency entry in assay [1], in [2], in assay [3], in [9], in assay [10] and in assay [5] was “inactive” throughout. Further, the Potency entry in assay [6], in [7] and in assay [8] was “inactive” each time.

As for `NCCCNCCCCNC(=O)C(O)NC(=O)CCCCCCN=C(N)N` (centres undefined), the Potency entry in assay [1], in [2], in assay [3], in assay [4], in assay [9] and in assay [5] was “inactive” in each case. Besides, the Potency result in assay [6], in [7] and in [8] was “inactive” in each case.

As to `CNc1cc(OC)c(C(=O)N[C@H]2CCN(Cc3ccccc3)[C@H]2C)cc1Cl`, the Potency result in [1], in [2], in [3], in [9], in assay [5] and in assay [6] was “inactive” in each case. Further, the Potency result in assay [7] is “inactive”.

For `CO[C@H]1C=CO[C@@]2(C)Oc3c(C)c(O)c4c(O)c(c5c(nc6cc(C)ccn65)c4c3C2=O)NC(=O)/C(C)=C\C=C[C@H](C)[C@H](O)[C@@H](C)[C@@H](O)[C@@H](C)[C@H](OC(C)=O)[C@@H]1C`, the Potency result in [1], in [2], in assay [3], in assay [9], in assay [5] and in assay [6] was “inactive” each time. In addition, the Potency result in assay [7] and in [8] was “inactive” in each case.

Turning to `CC(C)C[C@H](NC(=O)[C@@H](Cc1c[nH]c2ccccc12)NC(=O)[C@H](Cc1ccc(O)cc1)NC(=O)[C@H](CO)NC(=O)[C@H](Cc1c[nH]c2ccccc12)NC(=O)[C@H](Cc1cnc[nH]1)NC(=O)[C@@H]1CCC(=O)N1)C(=O)N[C@@H](CCCN=C(N)N)C(=O)N1CCC[C@@H]1C(=O)NCC(N)=O`, the Potency entry in assay [1], in [3], in assay [4], in assay [9], in [5] and in [6] was “inactive” each time. Moreover, the Potency result in assay [7] and in assay [8] was “inactive” throughout.

For the compound `Cc1cc(Nc2ccccc2C(=O)O)ccc1Cl`, the Potency in assay [1] is 15 µM (active); in assay [3], 7.5 µM (active); in [10], 11.9 µM (active). Besides, the Potency entry in assay [4], in assay [9], in assay [5], in assay [6], in assay [7] and in [8] was “inactive” in each case.
